Screen size: about 69,000 compounds; about 8,600 (12%) showed an effect of 50% or more. This excerpt belongs to a sample that is enriched for strong results.
Test system: Plasmodium berghei
Assay: Screen against P. berghei liver stage (PbLuc), transformed with Luciferase, at 10uM
Type: functional, HepG2
Details: tested at 10 uM

| Compound | INHIBITION [%] |
| --- | --- |
| Cc1nn(C(C)C)c(C)c1NC(=O)c1cccnc1 | 7.18 |
| CN(Cc1ccc(Cl)s1)C(=O)c1ccccc1OCC(N)=O | -93.8 |
| Cc1nc(CO[C@H]2CN(Cc3cccs3)[C@@H]3COC[C@H]23)cs1 | 18.2 |
| O=c1[nH]c2c(-c3ccccn3)nsc2c(=O)n1C1CCCCC1 | 9.41 |
| Cc1ccc2c(c1)C1(CCNCC1)CC2N1CCOCC1 (stereo unspecified) | -58.9 |
| CCN(CC(C)O)C(=O)Nc1cnn(CCOC)c1 (stereo unspecified) | 29.8 |
| CC(c1ccon1)N(C)C(=O)C1CCN(C(=O)C2CC2)CC1 (stereo unspecified) | 34 |
| CS(=O)(=O)c1cccc(C(N)c2ccc(F)c(F)c2)c1 (stereo unspecified) | -15 |
| O=C(Cc1noc2ccccc12)N1CCC(Nc2cccnn2)CC1 | 43.3 |
| Cc1nc(NCc2ccccn2)c2c(n1)c(C)nn2C | 57.4 |
| O=c1ccc2c([nH]1)CCC(NCc1ccc(F)cc1)C2 (stereo unspecified) | 45.1 |
| NC(CC1CCCCC1)c1ccccc1 (stereo unspecified) | 5.15 |
| CC(C)(C)C(=O)NCCCn1cncn1 | -21.9 |
| COc1ncccc1CN1CCC2(CC1)CC(OCC1CC1)CO2 (stereo unspecified) | 56.4 |
| COc1ncccc1CNCc1c(C)nn(C)c1N1CCOCC1 | -10.1 |
| c1ccc(-n2ncc(CNCC3CCCN3c3cccnn3)n2)cc1 (stereo unspecified) | 57.2 |
| Cc1ccc(CNC(=O)N(C)Cc2cnn(C)c2)s1 | 25.5 |
| CC(NC(=O)CCC1CCCCC1)c1nnc2n1CCC2 (stereo unspecified) | -31.8 |
| CN(Cc1ccccn1)CC1CCCN1c1cccnn1 (stereo unspecified) | -8.11 |
| CC(C)n1cnnc1CN(C)C(=O)C1CCCN(CC(N)=O)C1 (stereo unspecified) | 4.25 |
| COC(=O)N1CC2=CC(C)(C)COc3ccc(OC)c(c32)C1 | 63.1 |
| Cc1[nH]c2ccccc2c1-c1ccnc(N[C@@H](CO)C(C)C)n1 | 36.7 |

| Compound | INHIBITION [%] |
| --- | --- |
| Cc1cccc2nc(CNC(=O)N3CCC(OCC4CC4)CC3)cn12 | 51.2 |
| O=C1N(CC2CC2)CCC12CCN(CC1CC1)CC2 | 21.7 |
| COc1ccccc1N1CCC(CNS(=O)(=O)c2cccc(C#N)c2)C1 (stereo unspecified) | -4.94 |
| c1cncc(CN2CC[C@@H]3[C@@H]2CCN3Cc2ccc3c(c2)OCO3)c1 | -8.51 |
| CCCN(CCc1ccccn1)C(=O)Cn1cnnn1 | -17.8 |
| CN(Cc1ccco1)C1CCC12CCN(C(=O)C1CCOCC1)CC2 (stereo unspecified) | 43.2 |
| O=C(CSc1ccc2c(c1)OCCO2)NS(=O)(=O)c1cc(F)ccc1F | 27.6 |
| CC(C)c1nccc(C2(c3ccccc3Cl)CCNCC2)n1 | 20.2 |
| Cn1c(CN2CCCC(Cn3cncn3)C2)nc2ccccc21 (stereo unspecified) | 33.1 |
| O=C(CCOc1ccccc1F)N1CCCC1Cn1cccn1 (stereo unspecified) | 29.2 |
| Cc1ncsc1C(=O)NCCNc1ncccn1 | 34.7 |
| CC(NCc1cn(CCC(N)=O)c2ccccc12)c1nncn1C (stereo unspecified) | 32.7 |
| Cc1ccc(N2CCC3(CC2)CC(OCC(C)C)C3)nn1 | 31.2 |
| O[C@@]1(c2ccccn2)CC[C@H]2CN(Cc3ccccn3)C[C@H]21 | 29.3 |
| CN(C)c1cc(C(=O)N2CCCC2)ccn1 | -4.567 |
| CNS(=O)(=O)Cc1ccc(CNc2cncc(-n3cccn3)n2)cc1 | 44.2 |
| COCCNC(=O)Nc1ccc(-n2cncn2)c(C(F)(F)F)c1 | 21.8 |
| Cc1ccn2ncc(C(=O)N3CCCC(n4cccn4)C3)c2n1 (stereo unspecified) | 50.5 |
| CSCC(=O)NC(Cc1ccc(C)cc1)c1ccccn1 (stereo unspecified) | 21.3 |
| Cc1nnc2n1CCN(CCOc1ccccc1C#N)C2 | 58.5 |
| COc1ccc(C)cc1C(C)NC(=O)CCn1cncn1 (stereo unspecified) | 19.2 |
| CC(C)n1ncc2c1NC(=O)CC21C(=O)Nc2cc(Cl)cc(Cl)c21 (stereo unspecified) | 89.6 |

| Compound | INHIBITION [%] |
| --- | --- |
| O=C(c1cncs1)N1CCOCC(Cc2ccncn2)C1 (stereo unspecified) | 11.235 |
| OC1(CNCCCN2CCc3ccccc32)CCNC1 (stereo unspecified) | 30.7 |
| COc1cc(N2CC[C@@H](O)[C@@H]2Cc2ccncc2)ncn1 | 43.9 |
| COc1cccc([C@@H]2CCN(Cc3ccc4ccccc4n3)C[C@H]2O)c1 | -18.4 |
| O=C(NCC1(O)CCCC1)c1ccc2nsnc2c1 | -47 |
| NCC1Cc2cc(-c3nccc(N4CCC(O)CC4)n3)cc(Cl)c2O1 (stereo unspecified) | 43.9 |
| CSCCC(NC(N)=O)C(=O)NCc1ccc(-n2cccn2)cc1 (stereo unspecified) | 56.6 |
| CCn1cnnc1C1CCN(C(=O)c2cc(C)n(CC)c2C)CC1 | -10.6 |
| CS(=O)(=O)CCn1ccc(NC(=O)c2c(F)cccc2F)n1 | 46.1 |
| CN(C)S(=O)(=O)N1CCC2(CCCN(Cc3ccc(F)cc3)C2=O)C1 (stereo unspecified) | 36.8 |
| NC(=O)C1CCN(C(=O)Cn2ccc3cc(Br)ccc32)CC1 | 30.6 |
| c1cncc(C2COC3(CCN(CC4CCOCC4)CC3)C2)c1 (stereo unspecified) | 23.3 |
| CC(=O)c1ccc(OCC(C)O)cc1O (stereo unspecified) | 47.1 |
| COCC1CN(S(=O)(=O)N(C)C)Cc2cnn(CC3CCCC3)c21 (stereo unspecified) | -17.1 |
| Cc1cc(=O)[nH]cc1C(=O)N1Cc2ccccc2N(C)CC1C (stereo unspecified) | 52.6 |
| COCCN(Cc1cccc(OCCO)c1)Cc1ccccc1F | 13 |
| Cc1ccc(CC(=O)N2CCOCC2c2ncon2)cc1 (stereo unspecified) | 19.4 |
| NC(=O)c1ccc(N2CCCCC2)c(NC(=O)c2cc(Br)ccc2Cl)c1 | 81.2 |
| CC(C)(CNc1ccc(C#N)c(C(F)(F)F)c1)C(N)=O | -21 |
| Cn1cc(CN2CCC[C@]3(C(=O)O)CN(c4ncccn4)C[C@@H]3C2)cn1 | -44.2 |
| CC(=O)c1ccc(CNC(=O)c2cc(C)nn2C)nc1C | -34 |
| Cc1nc2c(c(C)c1CC(=O)NCc1ccccc1F)c(=O)[nH]n2C | 39.2 |

| Compound | INHIBITION [%] |
| --- | --- |
| Cc1nnsc1CN1C[C@H]2CC[C@@H](C1)N(Cc1c(C)noc1C)C2=O | -42.9 |
| CC(C)(C)c1nccc(C2(c3ccccc3Cl)CCNCC2)n1 | 72.8 |
| Cc1ccc(C(=O)N2CCOCC2C(N)=O)c(F)c1 (stereo unspecified) | 54.5 |
| Cc1ccc(CN2CCO[C@@H]3[C@@H](OCc4cccnc4)CC[C@@H]32)o1 | 26.5 |
| CC(C)c1nc(C2CCCN2C(=O)c2nccnc2N)no1 (stereo unspecified) | 61.1 |
| CCOCC1CN(CCN2CCCCC2)Cc2cnn(C)c21 (stereo unspecified) | 36.9 |
| COc1ccc(S(=O)(=O)C(F)(F)F)cc1NC(=O)CSCC#N | 48.3 |
| CC(C)NC(=O)c1nnn(-c2ccccc2)c1C1CC1 | -65.5 |
| O=C(O)C1(n2ccc(-c3ccco3)n2)CCN(Cc2cccnc2)CC1 | 1.48 |
| CCOc1ccccc1C(C(=O)O)N(C)CC1CCOCC1 (stereo unspecified) | 41.3 |
| CC(=O)N1CCOCC(Cc2ccc3c(ccn3C(C)=O)c2)C1 (stereo unspecified) | 12.59 |
| CCc1cnc2c(c1NCc1ccc(OC)cc1)c(=O)n(C)c(=O)n2C | 67.6 |
| COc1ccnc(N2CCN(C(=O)c3ccn(C)c(=O)c3)CC2)n1 | -21.8 |
| COc1cc(C(=O)NS(=O)(=O)c2cncc(Br)c2)cc(Cl)c1OC | 5.23 |
| Cc1cccc(C)c1NC(=O)CN(C)C(C)c1nc(C(C)(C)C)no1 (stereo unspecified) | 34.6 |
| c1cnc2c(C3CCN(Cc4ccsc4)CC3)n[nH]c2n1 | 64.8 |
| Cc1ncoc1C(=O)N1CCn2c(COc3cccnc3)cnc2C1C (stereo unspecified) | 5.67 |
| O=C(O)c1cncc(Cc2ccc(F)cc2)c1 | -3.02 |
| CCc1nc(C2CCCN2CC(=O)N2CCCc3ccccc32)no1 (stereo unspecified) | 15.3 |
| Cc1noc(C)c1CN(C)CC(c1cccs1)N1CCOCC1 (stereo unspecified) | -54.6 |
| CC(=O)N1CCC1c1cc(N2CCNC(=O)C2)nc(C)n1 (stereo unspecified) | 12.84 |
| Fc1ccc(-c2nc(CN3CCCCC3Cn3cncn3)co2)cc1 (stereo unspecified) | -0.113 |

| Compound | INHIBITION [%] |
| --- | --- |
| CSCc1cccc(S(=O)(=O)N2CCCCCC2)c1 | 2.69 |
| COCC(C)(O)CNC(=O)c1cc(-c2ccc(F)cc2)nn1C (stereo unspecified) | -89.3 |
| Cc1nnsc1CN1CC[C@@](O)(C2CCC2)[C@H](C)C1 | 66.7 |
| CSc1ccc(-n2nnc(C(=O)O)c2-c2ccccn2)cc1 | 36.2 |
| Cn1cnc2c1C(COCC1CCOCC1)CN(C(=O)C1CC=CC1)C2 (stereo unspecified) | 45.1 |
| O=C(Cc1cccs1)N1C[C@H]2CN(CC3CCCO3)CC[C@H]2C1 (stereo partly specified) | 30.3 |
| Cc1csc(CN2CC[C@H]3C[C@@H](c4nc(C)no4)O[C@@H]3C2)n1 | -11.6 |
| Cc1ccc(CN(C(=O)NCC2CCCO2)C2CC2)o1 (stereo unspecified) | -56.2 |
| CC(C)CN1CCc2[nH]cnc2C12CCN(C(=O)c1cncn1C)CC2 | 33.4 |
| Cc1csc(NC(=O)CN2CCC(c3ccnn3CCO)CC2)n1 | 66 |
| NC1(C(=O)NCCC2CN(Cc3ccco3)CCO2)CCCC1 (stereo unspecified) | 20 |
| NC(=O)CN(CC1CCOC1)C1CC1 (stereo unspecified) | 9.16 |
| O=C(C1CCC2(CCN(c3nncs3)CC2)CO1)N1CCCC1 (stereo unspecified) | 57.1 |
| c1ccc(COC[C@H]2CC[C@H]3[C@H](CCN3Cc3cccs3)O2)nc1 | 49.7 |
| CCc1ccc(S(=O)(=O)N2CCCC3(CCCN3S(C)(=O)=O)C2)cc1 (stereo unspecified) | -12.2 |
| O=C(CCn1cccn1)NCCOc1ccc2c(c1)OCO2 | -13.9 |
| O=C(NCC1CC1)[C@H]1CN(Cc2nccs2)C[C@H]2OCC[C@@H]12 | 17.7 |
| NCCCC(=O)NCC1(O)CCCN(c2ccnc3cccnc23)C1 (stereo unspecified) | 4.35 |
